# Screening data: PubChem, several laboratories
# Compounds with a hit are over-represented: about 1.4% of the library has one in this group of screens.
# LYP inh 2: PTPN22 phosphatase inhibitors, primary screen, biochemical, DiFMUP fluorescence, 2 µM. Tyrosine-protein phosphatase non-receptor type 22 (Homo sapiens), Q9Y2R2. recombinant LYP catalytic domain. inhibition, % at 2 µM. 96,000 tested, 0.21% active. AID 640, 2007;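 active means inhibition at 2 µM at or above a set limit, the screen mean plus 3 SD, cut at about 24% in these data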;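 further: 0% = DMSO with enzyme and 100% = enzyme fully blocked by orthovanadate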
# GALR2 agonist: GALR2 receptor agonists, primary screen, cell-based. Galanin receptor type 2 (Homo sapiens), O43603. GALR2-expressing cells, agonist activation read-out. activation, % (concentration not given with the values). 140,000 tested, 0.48% active. AID 803, 2007; in the data active means activation above about 5%, passing the limit was not always enough;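 further: 0% = vehicle buffer wells and 100% = reference agonist at full effect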
# GALR2 antag: GALR2 antagonists in receptor-expressing cells, primary screen. inhibition, % at 4 µM. Galanin receptor type 2 (Homo sapiens), O43603. 140,000 tested, 0.39% active. antagonist mode; in the data active means inhibition above about 27%;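 further: cells stimulated with galanin 1-16 at roughly its EC80; 0% = agonist challenge control and 100% = basal control without agonist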
# PTPN22 act: LYP phosphatase activators, primary screen, biochemical, DiFMUP fluorescence, 2 µM; 96,000 tested, 0.11% active; Tyrosine-protein phosphatase non-receptor type 22 (Homo sapiens), Q9Y2R2; AID 697, 2007; activation, % at 2 µM; recombinant LYP; 0 = plate median, 100 = signal doubled;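 active means activation at 2 µM above a set limit, the mean plus 5 SD, cut at about 37% in these data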
# S1P2 blocker: human S1P2 receptor antagonists, primary screen, cell-based | Sphingosine 1-phosphate receptor 2 (Homo sapiens), O95136 | inhibition, % at 5 µM | 97,000 tested, 0.21% active | AID 736, 2007 | cell-based S1P2 antagonist assay, inhibition at 5 uM; in the data active means inhibition above about 45%;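 further: CRE beta-lactamase reporter cells expressing human S1P2 stimulated with S1P; 0% = agonist at EC80 alone and 100% = agonist plus reference antagonist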
# Target sequence (O95136 whole entry, looked up): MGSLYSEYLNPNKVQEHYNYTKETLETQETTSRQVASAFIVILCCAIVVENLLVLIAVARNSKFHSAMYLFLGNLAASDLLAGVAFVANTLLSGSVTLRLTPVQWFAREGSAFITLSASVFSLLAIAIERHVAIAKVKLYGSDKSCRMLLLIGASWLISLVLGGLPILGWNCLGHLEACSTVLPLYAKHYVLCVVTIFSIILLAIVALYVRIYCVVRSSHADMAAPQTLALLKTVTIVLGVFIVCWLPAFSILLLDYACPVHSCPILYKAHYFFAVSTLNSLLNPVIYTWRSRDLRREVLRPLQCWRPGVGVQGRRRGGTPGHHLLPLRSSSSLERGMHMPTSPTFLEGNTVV
# S1P2 agonist: S1P2 receptor agonists, primary screen, cell-based | Sphingosine 1-phosphate receptor 2 (Homo sapiens), O95136 | activation, % at 4.5 µM | 97,000 tested, 0.46% active | S1P2-expressing cell line, agonist reporter read-out; in the data active means activation above about 16%;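 further: 0% = vehicle low control and 100% = maximal reference agonist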
# Active calls of the source: *; . = no result shown.
SMILES,LYP inh 2,GALR2 agonist,GALR2 antag,PTPN22 act,S1P2 blocker,S1P2 agonist
COc1ccccc1N=c1oc2cc(O)ccc2cc1C(=O)NCC1CCCO1 (configuration not stated),8,29*,-15,-7,-16,16
Cc1cc(C)cc(NC(=O)Cc2ccc(-n3cccc3)cc2)c1,.,0,18,.,.,.
O=C1C2CCCN2C(=O)N1CCCCN1CCN(c2cccc(Cl)c2)CC1 (configuration not stated),.,-1,8,.,.,.
Cc1cccc(N=c2oc3cc(O)ccc3cc2C(N)=O)c1,0,66*,-28,1,-43,30*
Cc1cc(N/N=C/c2cccc(Cl)c2)nc(NCc2ccccc2)n1,.,-1,-3,.,.,.
Cc1ccc(CNC(=O)c2ccccc2N)cc1,60*,-4,2,-59,-5,-5
Cc1ccc2nc(-c3ccc(NS(=O)(=O)c4ccc(F)c(F)c4)cc3)sc2c1,.,2,5,.,.,.
CCOc1ccc(C2NC(=O)C(C#N)=C(S)N2c2ccc(OC)cc2)cc1OC (configuration not stated),12,-1,2,-10,16,-6
CC(C)c1ccc(-c2nc(N3CCCC3)nc3n[nH]c(N)c23)cc1,.,6.2*,3,.,.,.
CCOc1ccc(/C=N/N2C(=O)C(CC(=O)Nc3ccc(F)cc3F)SC2=NC)cc1OC (configuration not stated),.,6.0*,6,.,.,.
C[C@@H](C(=O)Nc1ccc2ccccc2c1)[C@H]1C[C@]1(C)[C@H](NS(=O)(=O)c1ccccc1)c1ccccc1,.,-1,13,.,.,.
COc1ccc(C2CC(c3c(O)cc(C)oc3=O)=NCCS2)c(OC)c1 (configuration not stated),.,0,28*,.,.,.
c1ccc(-c2nc3ccccn3c2NCc2ccc3c(c2)OCO3)cc1,2,-2,0,0,6,174*
O=C(CN(c1ccccc1)S(=O)(=O)c1ccccc1)N/N=C/c1ccco1,.,-1,-11,.,.,.
CCCC(=O)Nc1nc(C)c(-c2csc(Nc3ccccc3OC)n2)s1,8,1,-21,-5,6,-4
CCOc1nc(-c2ccc(Cl)cc2)nc2ccccc12,.,0,0,.,.,.
O=C(CCn1c(=O)oc2ccccc21)Nc1ccccc1,-7,7.9*,-14,6,6,0
Cc1cccc2nc(CSc3nc4cc([N+](=O)[O-])ccc4s3)cn12,.,-1,10,.,.,.
Cc1c(C(=O)N/N=C/c2ccc(N(C)C)cc2)[nH]c2ccc(Cl)cc12,.,6.4*,4,.,.,.
Cn1c(NC(=O)COc2ccccc2)cc(=O)n(C)c1=O,-5,0,4,5,-7,-8
CC(C)NC(=S)NC(=O)/C=C/c1ccc(F)cc1,.,0,1,.,.,.
CC1(C)CC(=O)C=C(Nc2ccc(C(=O)O)cc2)C1,-28,0,8,24,-9,-3
CCOC(=O)CN1C(=O)CN(c2ccc(C)cc2)C1=O,.,0,-2,.,.,.
COc1cc2c(cc1OC)-c1cc(NC3CCCCC3)nc(=O)n1CC2,-15,-1,5,12,-32,33*
CN(C)CCCNS(=O)(=O)c1ccc(N2CCC(c3ccc(Cl)cc3)=N2)cc1,-4,132*,-2,5,-214,202*
O=C(Cn1c2ccccc2c(=O)c2ccccc21)N/N=C/c1cc([N+](=O)[O-])ccc1N1CCCCCC1,28*,-1,-4,-25,4,-3
CCOCCSc1nc2c(c(-c3cccs3)c1C#N)CC/C2=C/c1cccs1,.,5.1*,-3,.,.,.
CCN1CCN(CC(=O)N/N=C/c2ccc(F)cc2F)CC1,.,-1,5,.,.,.
COc1cc2c(cc1OC)-c1cc(NC3CC3)nc(=O)n1CC2,7,-1,-8,-7,-19,15
O=Cc1cccn1Cc1ccccc1[N+](=O)[O-],.,0,9,.,.,.
